Drawing on PubChem BioAssay (NCATS), this text covers remaining parasite growth % (stronger effect = lower value) for 32 compounds.

Molecules are shown by their SMILES.

This test is described as follows: qHTS profiling for inhibitors of Plasmodium falciparum (3D7) proliferation (AID 743322).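 Further: infected erythrocytes exposed to compound for 72 h before lysis; 100% = DMSO vehicle wells and 0% = 0.29 µM artemisinin.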 The conditions noted are these: P. falciparum 3D7 proliferation; at 28.7 µM (top of the series) unless noted. In outline:
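Parasite DNA was quantified by SYBR Green I fluorescence (ex 485, em 535 nm) after overnight lysis in saponin/Triton buffer at room temperature. Cultures at 0.3% parasitemia and 2.5% hematocrit were first exposed to compound for 72 h at 37 C; signals were normalised to artemisinin (0.29 uM) and vehicle wells.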
As to `O=C(Nc1ccc(OC(F)(F)F)cc1)c1sccc1NCc1ccnc2ccccc12`, the remaining parasite growth % (stronger effect = lower value) is 71.5%.

For the compound `Cc1ccc(NC(=O)c2ccc(CN3CCN(C)CC3)cc2)cc1Nc1nc(-c2cccnc2)cs1`, the remaining parasite growth % (stronger effect = lower value) is 0.463%.

On to `O=C(O)c1ccc(O)c2ncc(N3CCOCC3)cc12`, for which the remaining parasite growth % (stronger effect = lower value) stood at 22.3%.

For `CC(C)Oc1cc(Nc2nc(N[C@@H](C)c3ccc(F)cn3)ncc2Cl)[nH]n1`, the remaining parasite growth % (stronger effect = lower value) amounted to 3.18%.

`CCCCn1c(=O)n(Cc2ccccc2F)c(=O)c2[nH]c(Cc3ccc(NC(C)=O)cc3)nc21`: the remaining parasite growth % (stronger effect = lower value) was 71.1%.

As to `Clc1ccc(COC(Cn2ccnc2)c2ccc(Cl)cc2Cl)c(Cl)c1` (configuration not stated), the remaining parasite growth % (stronger effect = lower value) is -0.257%.

Consider `Cc1ccc(C(=O)N(CCCN)[C@@H](c2nc3cc(Cl)ccc3c(=O)n2Cc2ccccc2)C(C)C)cc1`, for which the remaining parasite growth % (stronger effect = lower value) was -0.752%.

On to `Nc1ccc(-c2ccc3ncc4ccc(=O)n(-c5cccc(C(F)(F)F)c5)c4c3c2)cn1`, for which the remaining parasite growth % (stronger effect = lower value) is -1.33%.

Take `Cc1c(C(=O)Nc2ccc(N3C[C@@H](C)O[C@@H](C)C3)nc2)cccc1-c1ccc(OC(F)(F)F)cc1`: the remaining parasite growth % (stronger effect = lower value) worked out at 72.2%.

`OCCn1cc(-c2ccc3c(c2)CCC3=NO)c(-c2ccncc2)n1`: the remaining parasite growth % (stronger effect = lower value) turned out to be 89.8%.

For the compound `C=C[C@@H]1CN2CCC1C[C@@H]2C(O)c1ccnc2ccc(OC)cc12` (some centres not stated), the remaining parasite growth % (stronger effect = lower value) came to 2.76%.

For the compound `CNC(=O)c1cc(Oc2ccc(NC(=O)Nc3ccc(Cl)c(C(F)(F)F)c3)c(F)c2)ccn1`, the remaining parasite growth % (stronger effect = lower value) came out at 1.04%.

As to `CC(C)C[C@@H](C(=O)N[C@H](C(=O)OC1CCCC1)c1ccccc1)[C@H](O)C(=O)NO`, the remaining parasite growth % (stronger effect = lower value) amounted to 3.5%.

In the case of `Cn1cc(-c2ccc3nnc(Sc4ccc5ncccc5c4)n3n2)cn1`, the remaining parasite growth % (stronger effect = lower value) is 74.3%.

Turning to `CO[C@@H]1C(N(C)C(=O)c2ccccc2)C[C@H]2O[C@]1(C)n1c3ccccc3c3c4c(c5c6ccccc6n2c5c31)C(=O)NC4=O` (some centres not stated), the remaining parasite growth % (stronger effect = lower value) is 110%.

In the case of `COc1c(C)cnc(Cn2cnc3c(Cl)nc(N)nc32)c1C`, the remaining parasite growth % (stronger effect = lower value) is 40.5%.

`O=C1NC(=O)C(c2cnc3ccccn23)=C1c1cn2c3c(cccc13)CN(C(=O)N1CCOCC1)CC2`: the remaining parasite growth % (stronger effect = lower value) was 49.3%.

For the compound `CC(=O)NCCC(=O)N[C@@H](CCC(N)=O)C(=O)N[C@@H](CO)C(=O)N[C@@H](CCC(N)=O)C(=O)N[C@@H](CCC(N)=O)C(=O)N[C@H](C(=O)N[C@@H](Cc1ccccc1)C(=O)N[C@]1(C)CCCCCCC=CCCC[C@@](C)(C(=O)N[C@@H](CCC(N)=O)C(=O)N[C@@H](CC(N)=O)C(N)=O)NC(=O)[C@H](CC(C)C)NC(=O)[C@H](CC(C)C)NC(=O)[C@@H](CCCNC(=N)N)NC(=O)[C@H](Cc2c[nH]c3ccccc23)NC(=O)[C@H](CC(C)C)NC(=O)[C@H](CC(N)=O)NC1=O)[C@H](C)O`, the remaining parasite growth % (stronger effect = lower value) is 38.2%.

In the case of `CCOC(=O)[C@@H](N)CCC(=O)N[C@@H](CSCc1ccccc1)C(=O)N[C@@H](C(=O)OCC)c1ccccc1`, the remaining parasite growth % (stronger effect = lower value) was found to be 51.1%.

As for `CC1=C[C@@H]2[C@@H]([C@@H](O)C[C@@]3(C)[C@H]2C[C@@H](C)[C@]3(O)C(=O)CO)[C@@]2(C)Cc3cnn(-c4ccccc4)c3C=C12`, the remaining parasite growth % (stronger effect = lower value) came to 0.407%.

Regarding `Cc1nn(Cc2ccccc2Cl)c(C)c1CN(C)CC(O)COc1ccc(Cl)cc1` (configuration not stated), the remaining parasite growth % (stronger effect = lower value) came to 29.8%.

Take `COc1ccc2nc3cc(Cl)ccc3c(Nc3cc(CN4CCCC4)c(O)c(CN4CCCC4)c3)c2n1`: the remaining parasite growth % (stronger effect = lower value) was -1.29%.

As to `O=C(O)Cc1cccc(OCCCN(Cc2cccc(C(F)(F)F)c2Cl)CC(c2ccccc2)c2ccccc2)c1`, the remaining parasite growth % (stronger effect = lower value) came to 36.2%.

In the case of `CCN(CC)CCCCNc1nc2cc(Cl)c(Cl)cc2nc1-c1ccc(-c2cccs2)s1`, the remaining parasite growth % (stronger effect = lower value) was 0.96%.

For the compound `CCc1cc(-c2n[nH]c(C)c2-c2ccc3c(c2)OCCO3)c(O)cc1O`, the remaining parasite growth % (stronger effect = lower value) is 99.3%.

Turning to `CC(O)=C(C#N)C(=O)Nc1ccc(C(F)(F)F)cc1`, the remaining parasite growth % (stronger effect = lower value) came to 89.8%.

Take `Cc1csc(-c2nnc(Nc3ccc(Oc4ncccc4-c4ccnc(N)n4)cc3)c3ccccc23)c1`: the remaining parasite growth % (stronger effect = lower value) is 93.3%.

In the case of `O=C(Nc1cccc(Cl)c1)Nc1ncc(CCNc2ncnc3ccsc23)s1`, the remaining parasite growth % (stronger effect = lower value) turned out to be 0.421%.

`CC(=O)Nc1cccc(-n2c(=O)n(C3CC3)c(=O)c3c(Nc4ccc(I)cc4F)n(C)c(=O)c(C)c32)c1`: the remaining parasite growth % (stronger effect = lower value) was -2.85%.

As for `COc1cc([C@@H]2c3cc4c(cc3[C@@H](O[C@@H]3O[C@@H]5CO[C@@H](C)O[C@@H]5[C@H](O)[C@@H]3O)[C@H]3COC(=O)[C@H]23)OCO4)cc(OC)c1O`, the remaining parasite growth % (stronger effect = lower value) is 51.5% [at 9.63 µM].

`O=C1C(CCC(O)c2ccc(F)cc2)C(c2ccc(O)cc2)N1c1ccc(F)cc1` (configuration not stated): the remaining parasite growth % (stronger effect = lower value) was found to be 18.4%.

Take `CCCCOCCOc1nc(-c2ccc(C(=O)O)c(F)c2)sc1C`: the remaining parasite growth % (stronger effect = lower value) was 105%.
